# Shown are actives, neighbours in structure and some others; about 7.3% of the full set was active somewhere.
# SMN2 splice enh = increases expression of the SMN2 splice variant; Potency, µM (doses to about 46.1 µM), for inactives: at the top dose activity change, positive = activation, most hits filed as activators; 2.8% of 210,000 active; HEK293 SMN2-luciferase splicing reporter, luminescence, 30-36 h; further: % of control where 0% means no effect; nearly all actives have a fitted effect of over 55% in size
#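 HEK293 cells carry an SMN2 […]–luciferase reporter in which exon 7 inclusion puts luciferase in frame. Cells were plated 10-12 h before compound addition, then incubated 30-36 h at 37C. ONE-Glo luminescence was read; sodium butyrate at 4.5 mM final served as control.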
# NPC1 promoter act = NPC1 promoter activation. Huh7 NPC1 promoter luciferase reporter, 24 h. AID 485313. 2.4% of 320,000 active. Potency, µM (titrated, usually from 9.22 µM), for the others: at the highest dose activation, actives largely listed as activators; further: % of control where 0% means no effect; nearly all actives have a fitted effect of over 60% in size
#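 Cells: Huh7 expressing luciferase under the NPC1 promoter, 1500/well. Seeded 2 h, compound added, incubated 24 h at 37 °C. Luciferase reagent, 10 min ambient, then luminescence.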
# Luc counter = blocks Kinase-Glo luciferase, a counter-screen artifact. Q27757. Potency, µM (top dose mostly 38.3 µM), inactives show at the highest dose activity change, negative = inhibition, most hits filed as inhibitors. Kinase-Glo luciferase, ATP luminescence, 8 min. 0.28% of 200,000 active; further: on the % scale 0 is the no-effect control and ±100 the full control effect; nearly all actives have a fitted effect of over 60% in size
#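 Compound is pinned into ATP-containing buffer (10 uM ATP, imidazole pH 7.2, 7 mM MgCl2). Kinase-Glo luciferase reagent is then added. Light output is recorded following an 8-min room-temperature incubation.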
# Rab9 prom act = activators of Rab9 promoter; Huh7 Rab9 promoter-luciferase reporter, luminescence, 24 h; Potency, µM (series often up to 9.22 µM), for inactives: top-dose activation, negative = inhibition, usual class: activators; 2.8% of 320,000 active; AID 485297; further: % of control where 0% means no effect; nearly all actives have a fitted effect of over 60% in size
#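 Huh7 reporter line, Rab9 promoter upstream of luciferase. Compound exposure 24 h at 37 °C in reduced-serum medium with 10% FBS. Read-out: luminescence.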
# FLuc modulator = inhibits or activates purified firefly luciferase, miR-21 counter-screen; purified FLuc, Km substrates, luminescence inhibition; Potency, µM (highest dose often 57.5 µM), for the others: at the highest dose activity change, negative = inhibition, hits mostly inhibitors; 6.9% of 360,000 active; AID 588342;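 further: plate controls were vehicle for no effect and reference inhibitor for full effect; nearly all actives have a fitted effect of over 55% in size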
# Target sequence (P08659 whole entry, looked up): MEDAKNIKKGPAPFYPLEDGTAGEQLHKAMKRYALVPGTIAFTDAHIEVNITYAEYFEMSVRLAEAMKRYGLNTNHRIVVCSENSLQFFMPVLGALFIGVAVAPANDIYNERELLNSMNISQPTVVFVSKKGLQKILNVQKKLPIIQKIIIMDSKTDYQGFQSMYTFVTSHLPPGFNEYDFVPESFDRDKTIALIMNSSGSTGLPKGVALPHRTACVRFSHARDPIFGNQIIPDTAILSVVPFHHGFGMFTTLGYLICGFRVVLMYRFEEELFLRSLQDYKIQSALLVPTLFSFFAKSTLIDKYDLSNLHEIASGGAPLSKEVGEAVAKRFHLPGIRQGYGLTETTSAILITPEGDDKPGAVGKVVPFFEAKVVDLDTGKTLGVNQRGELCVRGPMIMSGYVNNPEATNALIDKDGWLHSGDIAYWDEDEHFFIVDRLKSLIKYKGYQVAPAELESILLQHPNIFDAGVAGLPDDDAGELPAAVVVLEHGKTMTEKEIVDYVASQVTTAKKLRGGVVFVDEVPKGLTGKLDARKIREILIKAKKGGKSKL
#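 Purified P. pyralis luciferase, 10 nM final, with Km-level 10 uM D-luciferin and 10 uM ATP in 50 mM Tris acetate pH 7.5, 10 mM Mg acetate, 0.01% Tween-20, 0.05% BSA; 6-point qHTS titration about 60 µM downward; luminescence read.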
# Active calls of the source: *; ? = inconclusive; · = no result given; [ ] = remark or other dose. The call rests on the fitted dose curve; in most records, active means well fitted curve in the direction sought with a large enough effect; inconclusive means small, poorly fitted or top-dose-only effect, or another doubt; inactive means no such curve, though single readings can be large; an effect the other way counts as inactive or inconclusive. Potency means the concentration at half of the fitted maximal effect.
SMILES,SMN2 splice enh,NPC1 promoter act,Luc counter,Rab9 prom act,FLuc modulator
Cc1ccc(N(C)S(=O)(=O)c2cccc(C(=O)Nc3nc4ccccc4[nH]3)c2)cc1,-57.0%,8.4%,-1.5%,-3.7%,-17.7%
COC(=O)c1ccc(COc2ccccc2/C=C(\C#N)C(=O)Nc2ccc(C)cc2)cc1,-40.7%,?,-2.2%,2.82µM*,8.49µM*
CN(C)S(=O)(=O)c1ccc2c(c1)/C(=C/c1cc3c([nH]1)CCCC3)C(=O)N2,11.2µM*,?,-5.0%,?,-20.3%
COCCCNC(=S)NNC(=O)c1cc(-c2cccnc2)nc2ccccc12,·,0.4%,·,-3.3%,10.7µM*
CC(/C=C/c1ccccc1)=N/NC(=O)c1cc([N+](=O)[O-])cc([N+](=O)[O-])c1,-79.9%,-23.5%,-3.3%,-30.9%,1.8%
CCOc1ccccc1N1CC(c2nc3ccccc3n2CCCOc2ccccc2OC)CC1=O (stereo unspecified),22.6%,·,·,·,16.9µM*
Cc1c(CNCCc2ccc(S(N)(=O)=O)cc2)c(C(=O)O)c(C)n1Cc1ccc(Cl)cc1,-4.1%,·,·,·,5.5%
Cc1ccc2nc(NC(=O)C3CCCN(S(=O)(=O)c4cnc[nH]4)C3)sc2c1 (stereo unspecified),?,?,1.5%,?,12µM*
COc1ccccc1CNC(=O)c1ccc(-c2ccccc2C(F)(F)F)o1,-38.7%,-3.0%,-0.3%,-1.0%,-0.5%
COc1ccc(OCc2cc(C(=O)N(Cc3nccn3C)C(C)C)no2)c2ccccc12,·,?,·,3.16µM*,13.5µM*
CC(=O)N1N=C(c2ccc(C)cc2)OC1c1ccc(C)cc1 (stereo unspecified),25.5%,?,7.1%,?,16.9µM*
COc1cccc(CNC(=O)c2cc3oc4ccccc4c3n2C)c1OC,15.8µM*,0.3%,-4.7%,7.5%,?
COc1ccc(-c2nc3ccccc3n3c(-c4cccc(C)c4)c4c(=O)n(C)c(=O)n(C)c4c23)cc1OC,-7.3%,·,·,·,2.5%
COc1ccccc1N1CCN(C(=O)c2ccc(NC(C)=O)cc2)CC1,-23.9%,-2.9%,1.5%,-0.2%,4.2%
Cc1ccc(Cc2nc3ccccc3nc2SCC(=O)N2CCCc3ccccc32)cc1,·,·,·,·,-5.6%
COCCCNC(=O)c1ccc(-n2c(-c3ccccc3)cc3c2CCC(C)C3)cc1 (stereo unspecified),·,·,·,·,-4.6%
COc1ccc(C(=O)O/N=C(\C)c2cnccn2)cc1,7.4%,-0.1%,-13.7%,-1.1%,10.7µM*
O=C(CCC1CCCCC1)Nc1ccccc1O,?,?,-24.0%,?,21.3µM*
O=C(Nc1nc2cc3c(cc2s1)OCCO3)c1cccc(N2C(=O)CCC2=O)c1,·,?,·,?,0.757µM*
CN(C)c1ccc(-c2nnc(-c3ccccc3F)o2)cc1,·,0.355µM*,·,0.447µM*,1.2µM*
COc1ccc(Nc2nc(-c3sc(N)nc3C)cs2)cc1,17.5%,?,-3.8%,22.1%,13.5µM*
Cc1occc1C(=O)N/N=C/c1c[nH]c2ccccc12,4.6%,?,-6.1%,?,13.5µM*
COc1cc(C2N(C)C(=O)c3ccccc3N2C)ccc1O (stereo unspecified),·,-4.5%,·,-0.1%,3.2%
CCOC(=O)c1c(C)[nH]c(CCC(=O)NCc2cc(OC)c(OC)c(OC)c2)c1C,·,·,·,·,-2.8%
Cc1ccccc1Cn1nnc(-c2cccc(C(=O)O)c2)n1,7.94µM*,0.447µM*,-1.1%,0.794µM*,4.26µM*
SMILES,SMN2 splice enh,NPC1 promoter act,Luc counter,Rab9 prom act,FLuc modulator
Cc1cccc(-n2cnc3sc(C)c(C)c3c2=O)c1,·,0.7%,·,11.9%,-12.1%
Cc1cccc(C)c1NC(=O)Nc1ccc2c(c1)OCO2,-35.2%,3.1%,1.7%,-7.0%,3.7%
O=C(Nc1ccc2c(c1)OCCO2)C1CCN(C(=O)c2ccc([N+](=O)[O-])cc2)CC1,-25.6%,-3.8%,6.5%,0.5%,1.1%
Cc1ccc(NC(=O)Nc2cccs2)nc1,?,3.98µM*,-5.2%,2.24µM*,21.3µM*
CCC(=O)N1c2ccccc2CC1C(=O)NCc1ccccc1Cl (stereo unspecified),·,·,·,·,-1.4%
Fc1cccc(-c2cc3nc4c(c(N5CCC6(CC5)OCCO6)n3n2)CCCC4)c1,10.7%,-1.4%,1.3%,-0.2%,15.1µM*
COc1ccccc1NS(=O)(=O)c1cccc(NC(=O)Nc2ccccc2)c1,-29.0%,-2.3%,0.7%,-0.3%,?
Cc1ccc2oc(-c3cc(NC(=O)CC(C)C)ccc3Cl)nc2c1,-4.1%,·,·,·,-9.7%
Cc1ccc(-n2c(=O)c3c(cnn3C)n(Cc3ccc(Cl)cc3)c2=O)cc1,10.3%,·,·,·,1.6%
CCOc1ccc(NC(=O)c2cccnc2C(=O)O)cc1,8.3%,9.4%,-6.4%,3.9%,?
Cc1cc(Cl)ccc1NC(=O)c1ccc2c(c1)OCO2,·,2.24µM*,·,3.55µM*,12µM*
Cn1c(=O)c(/C=C/c2ccccc2)nc2ccccc21,11.2µM*,?,-3.1%,3.55µM*,2.69µM*
O=C(COc1cccc2cccnc12)N/N=C/c1ccccc1O,·,-2.1%,·,-6.5%,-10.4%
COc1cccc(CNC(=O)Cn2c(SCC(=O)Nc3ccc(C)c(C)c3)nc3ccccc32)c1,·,·,·,·,0.5%
CC(=O)/C(C#N)=C1\NC(=O)C(Cc2ccc(F)cc2)S1 (stereo unspecified),·,-5.6%,·,-4.0%,-1.8%
O=C(/C=C/c1ccccc1)Oc1cccc(C(=S)N2CCOCC2)c1,-32.7%,-0.2%,-2.5%,-4.0%,9.53µM*
COC(=O)C1(C(=O)OC)CC2=C[C@H](CC2=O)Cc2ccccc2[C@@H]1C[N+](=O)[O-],8.4%,·,-0.4%,·,·
C(=C\c1ccc2ccccc2n1)/c1ccccc1,·,2.82µM*,·,0.501µM*,0.0757µM*
O=C(O)c1cc(=O)[nH]c(=S)[nH]1,-6.5%[9.22 µM],·,-2.8%[7.66 µM],·,·
COc1cc(/C=N/N2C(=O)c3ccccc3C2=O)ccc1O,15.2%,-1.0%,-8.6%,-1.9%,12µM*
Cc1ccc(NC(=O)c2sc3ccccc3c2Cl)cc1,8.91µM*,·,·,·,1.2µM*
Cc1ccc(-n2nc(C(=O)Nc3ccc(F)cc3Cl)c(=O)n(C)c2=O)cc1,·,·,·,·,-0.7%
CSc1ccc(CNCc2c(C(=O)O)c(C)n(Cc3ccc(F)cc3Cl)c2C)cc1,3.5%,·,·,·,-1.0%
Cc1cccc(NC(=O)CN2C(=O)C(c3ccccc3)=NC23CCC(C)CC3)c1 (stereo unspecified),-9.5%,·,·,·,2.7%
COCCn1c(SCC(=O)Nc2ccc(C(F)(F)F)cc2)nc2c([nH]c3ccccc32)c1=O,·,·,·,·,-0.3%
SMILES,SMN2 splice enh,NPC1 promoter act,Luc counter,Rab9 prom act,FLuc modulator
Fc1ccc(CNc2nc(-c3ccc(Cl)cc3)cc(C(F)(F)F)n2)cc1,-13.6%,·,·,·,-1.9%
Cc1ccc(CNC(=O)c2ccc(NC(=O)c3nsc4ccccc34)cc2)cc1,·,·,·,·,6.75µM*
O=C(CSc1ccc(-c2ccccn2)nn1)Nc1cccc(F)c1,·,7.1%,·,13.6%,13.5µM*
O=C(Nc1cccc(O)c1)c1cc(-c2ccccc2Cl)on1,·,?,·,18.8%,0.379µM*
O=C(CSc1nnc(NC(=O)c2c(F)cccc2F)s1)NCc1ccccc1,·,-2.0%,·,-2.2%,-14.3%
Cc1ccc(OCc2cc(C(=O)N3CCC(c4ccccc4Cl)C3)no2)cc1C (stereo unspecified),·,?,·,?,26.9µM*
Cc1ccc2c(c1)-c1onc(C(=O)N3CCN(c4cc(Cl)ccc4C)CC3)c1CO2,·,·,·,·,-0.1%

# Screening results as filed in PubChem.
